# Targets with a hit are over-represented here; the source holds about 8,800 in all. About 0.5% of all pairs of compound and target were hits. Values without a mark were called inactive.
# Key:
# Assay in all cases: log2 fold change, soluble protein after heating vs DMSO (PISA); higher = thermal stabilisation; K562 lysate, 10 uM; active = over 0.2 and 3.5 SD of the protein, either way, in both replicates (recomputed)
# vemurafenib = compound: CCCS(=O)(=O)Nc1ccc(F)c(C(=O)c2c[nH]c3ncc(-c4ccc(Cl)cc4)cc23)c1F [vemurafenib]
# In short: (§1)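 K562 pellets were dounce-homogenised in PBS pH 7.4 with 1 mM MgCl2, and the crude extract at 1 mg/mL protein was treated with 10 μM compound for 30 min. Aliquots were heated for 3 min across 48°C-58°C, pooled, and brought to 0.5% NP-40 at 4°C; soluble protein was the supernatant after 21,000xg for 90 min. Soluble protein was quantified by TMTpro 16plex LC-MS/MS with channel sums equalised, and reported as log2 fold change in thermal stability against DMSO controls, with values from duplicates.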
# [1] = compound: CCCS(=O)(=O)Nc1ccc(F)c(C(=O)c2c[nH]c3ncc(Cl)cc23)c1F
# In short: as §1
# barasertib = compound: CCN(CCCOc1ccc2c(Nc3cc(CC(=O)Nc4cccc(F)c4)[nH]n3)ncnc2c1)CCOP(=O)(O)O [barasertib]
# In short: as §1
# [2] = compound: CC[C@@H]1C(=O)N(C)c2cnc(Nc3ccc(C(=O)NC4CCN(C)CC4)cc3OC)nc2N1C1CCCC1
# In short: as §1
# volasertib = compound: CC[C@@H]1C(=O)N(C)c2cnc(Nc3ccc(C(=O)N[C@H]4CC[C@H](N5CCN(CC6CC6)CC5)CC4)cc3OC)nc2N1C(C)C [volasertib]
# In short: as §1
# [3] = compound: CCn1c(C(=O)N(C2CC2)C2CC2)cc2c3c(ncn3C)c(Nc3cc(C)n(C)n3)nc21
# In short: as §1
# [4] = compound: CCn1cc(-c2ccnc3[nH]c(-c4cccc(CN(C)C)c4)cc23)c(-c2ccc(NC(=O)N(C)C)cc2)n1
# In short: as §1
# [5] = compound: CN1CCC(CNc2ccc3ncc(-c4cccc(OC(F)(F)F)c4)n3n2)CC1
# In short: as §1
# saracatinib = compound: CN1CCN(CCOc2cc(OC3CCOCC3)c3c(Nc4c(Cl)ccc5c4OCO5)ncnc3c2)CC1 [saracatinib]
# In short: as §1
# sotrastaurin = compound: CN1CCN(c2nc(C3=C(c4c[nH]c5ccccc45)C(=O)NC3=O)c3ccccc3n2)CC1 [sotrastaurin]
# In short: as §1
# alvocidib = compound: CN1CC[C@H](c2c(O)cc(O)c3c(=O)cc(-c4ccccc4Cl)oc23)[C@H](O)C1 [alvocidib]
# In short: as §1
# Tubastatin A = compound: CN1CCc2c(c3ccccc3n2Cc2ccc(C(=O)NO)cc2)C1 [Tubastatin A]
# In short: as §1
# [6] = compound: CNC(=O)C1=CC=CC=C1NC2=NC(=NC=C2Cl)NC3=C(C=C(C=C3)N4CCOCC4)OC
# In short: as §1
# defactinib = compound: CNC(=O)c1ccc(Nc2ncc(C(F)(F)F)c(NCc3nccnc3N(C)S(C)(=O)=O)n2)cc1 [defactinib]
# In short: as §1
# [7] = compound: CNc1nc(-c2ccc3c(N)n[nH]c3c2)cc(N2C[C@@H](C(=O)NC3CCCCC3)CC[C@H]2C)n1
# In short: as §1
# encorafenib = compound: COC(=O)N[C@@H](C)CNc1nccc(-c2cn(C(C)C)nc2-c2cc(Cl)cc(NS(C)(=O)=O)c2F)n1 [encorafenib]
# In short: as §1
# [8] = compound: COC(=O)[C@H](CCSC)NC(=O)C1=C(C=C(C=C1)NC[C@H](CS)N)C2=CC=CC=C2
# In short: as §1
# alisertib = compound: COc1cc(Nc2ncc3c(n2)-c2ccc(Cl)cc2C(c2c(F)cccc2OC)=NC3)ccc1C(=O)O [alisertib]
# In short: as §1
# [9] = compound: COc1cc2nc(-c3cc(F)ccc3O)nc(N[C@@H]3CNC[C@H]3C(C)(C)O)c2cc1OC
# In short: as §1
# gefitinib = compound: COc1cc2ncnc(Nc3ccc(F)c(Cl)c3)c2cc1OCCCN1CCOCC1 [gefitinib]
# In short: as §1
# Chain of UniProt O60504 (O60504 whole entry, looked up): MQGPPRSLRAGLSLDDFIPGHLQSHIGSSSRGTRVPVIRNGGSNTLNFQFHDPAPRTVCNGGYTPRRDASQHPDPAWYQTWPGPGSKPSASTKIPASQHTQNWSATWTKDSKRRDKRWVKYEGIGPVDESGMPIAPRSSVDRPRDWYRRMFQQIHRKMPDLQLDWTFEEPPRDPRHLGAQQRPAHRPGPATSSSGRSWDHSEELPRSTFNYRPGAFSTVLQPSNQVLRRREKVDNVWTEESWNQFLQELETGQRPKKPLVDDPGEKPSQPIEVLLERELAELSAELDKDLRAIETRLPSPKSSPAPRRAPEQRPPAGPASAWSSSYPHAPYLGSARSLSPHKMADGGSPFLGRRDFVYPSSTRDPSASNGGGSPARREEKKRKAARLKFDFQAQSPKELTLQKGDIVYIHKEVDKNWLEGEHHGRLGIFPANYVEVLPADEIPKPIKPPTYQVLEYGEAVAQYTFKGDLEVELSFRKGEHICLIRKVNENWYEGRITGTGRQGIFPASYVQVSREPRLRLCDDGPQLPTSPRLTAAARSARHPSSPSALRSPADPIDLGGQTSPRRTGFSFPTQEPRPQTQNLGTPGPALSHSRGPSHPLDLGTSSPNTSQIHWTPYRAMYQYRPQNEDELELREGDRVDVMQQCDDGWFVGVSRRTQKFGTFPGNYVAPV
# Chain of UniProt P10124 (P10124 whole entry, looked up): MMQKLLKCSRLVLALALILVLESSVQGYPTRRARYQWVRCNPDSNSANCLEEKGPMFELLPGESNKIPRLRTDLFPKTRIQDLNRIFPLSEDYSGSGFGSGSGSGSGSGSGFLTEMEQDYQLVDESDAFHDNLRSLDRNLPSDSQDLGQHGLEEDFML
# Chain of UniProt P49281 (P49281 whole entry, looked up): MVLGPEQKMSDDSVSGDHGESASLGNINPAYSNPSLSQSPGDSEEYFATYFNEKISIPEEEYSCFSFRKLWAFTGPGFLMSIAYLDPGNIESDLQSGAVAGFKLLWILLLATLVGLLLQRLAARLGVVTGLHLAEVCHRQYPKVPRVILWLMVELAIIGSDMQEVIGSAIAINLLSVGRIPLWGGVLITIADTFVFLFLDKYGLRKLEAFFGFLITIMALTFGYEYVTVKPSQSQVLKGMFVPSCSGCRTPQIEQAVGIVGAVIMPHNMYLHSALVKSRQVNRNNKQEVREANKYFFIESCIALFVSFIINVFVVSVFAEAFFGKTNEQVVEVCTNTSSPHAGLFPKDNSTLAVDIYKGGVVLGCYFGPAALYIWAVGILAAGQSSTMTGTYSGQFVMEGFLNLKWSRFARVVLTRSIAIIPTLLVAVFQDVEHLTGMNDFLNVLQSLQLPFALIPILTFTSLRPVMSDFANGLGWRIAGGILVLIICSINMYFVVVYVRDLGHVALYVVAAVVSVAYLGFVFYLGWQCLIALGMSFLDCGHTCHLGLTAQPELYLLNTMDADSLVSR
# Chain of UniProt Q13395 (Q13395 whole entry, looked up): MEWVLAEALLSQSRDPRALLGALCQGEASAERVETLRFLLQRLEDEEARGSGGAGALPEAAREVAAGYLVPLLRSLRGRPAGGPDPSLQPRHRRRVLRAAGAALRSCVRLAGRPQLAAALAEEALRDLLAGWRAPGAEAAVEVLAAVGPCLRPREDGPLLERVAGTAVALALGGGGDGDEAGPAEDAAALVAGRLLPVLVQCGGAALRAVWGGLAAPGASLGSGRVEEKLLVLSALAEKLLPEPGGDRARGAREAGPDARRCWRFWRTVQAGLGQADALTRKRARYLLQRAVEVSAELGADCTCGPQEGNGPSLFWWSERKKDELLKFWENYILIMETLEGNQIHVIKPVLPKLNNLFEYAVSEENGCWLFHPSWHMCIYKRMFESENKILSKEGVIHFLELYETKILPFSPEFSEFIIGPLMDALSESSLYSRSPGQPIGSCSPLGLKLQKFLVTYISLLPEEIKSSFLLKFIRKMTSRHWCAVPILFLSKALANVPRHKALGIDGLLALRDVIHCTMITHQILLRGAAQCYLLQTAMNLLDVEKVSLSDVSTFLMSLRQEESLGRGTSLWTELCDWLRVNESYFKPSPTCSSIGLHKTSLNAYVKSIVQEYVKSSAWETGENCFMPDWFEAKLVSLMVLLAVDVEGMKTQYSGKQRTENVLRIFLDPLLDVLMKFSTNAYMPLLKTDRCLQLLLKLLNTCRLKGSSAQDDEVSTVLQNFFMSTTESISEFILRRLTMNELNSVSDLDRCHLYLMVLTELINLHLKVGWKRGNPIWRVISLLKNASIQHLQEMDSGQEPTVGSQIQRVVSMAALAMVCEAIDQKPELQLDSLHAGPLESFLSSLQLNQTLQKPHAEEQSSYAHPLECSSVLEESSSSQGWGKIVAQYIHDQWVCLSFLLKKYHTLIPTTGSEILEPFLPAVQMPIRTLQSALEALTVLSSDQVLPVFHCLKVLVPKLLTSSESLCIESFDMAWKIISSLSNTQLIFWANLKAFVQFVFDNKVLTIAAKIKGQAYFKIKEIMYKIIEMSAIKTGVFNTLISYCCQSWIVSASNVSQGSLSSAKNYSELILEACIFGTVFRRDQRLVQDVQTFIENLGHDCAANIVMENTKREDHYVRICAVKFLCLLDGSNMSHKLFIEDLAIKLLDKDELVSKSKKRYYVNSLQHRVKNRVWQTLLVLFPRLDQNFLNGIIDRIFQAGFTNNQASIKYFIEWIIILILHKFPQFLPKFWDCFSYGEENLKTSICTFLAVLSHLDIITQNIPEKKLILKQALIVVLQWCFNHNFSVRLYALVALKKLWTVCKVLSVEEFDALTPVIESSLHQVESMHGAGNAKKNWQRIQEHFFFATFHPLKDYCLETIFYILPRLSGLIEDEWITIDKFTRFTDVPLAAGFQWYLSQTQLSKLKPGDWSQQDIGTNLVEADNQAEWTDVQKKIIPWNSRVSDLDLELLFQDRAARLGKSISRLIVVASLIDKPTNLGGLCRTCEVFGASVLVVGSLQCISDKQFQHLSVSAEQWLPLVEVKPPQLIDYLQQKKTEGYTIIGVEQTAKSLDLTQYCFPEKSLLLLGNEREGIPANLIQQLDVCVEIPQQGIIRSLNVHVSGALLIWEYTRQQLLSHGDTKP
# Chain of UniProt Q99961 (Q99961 whole entry, looked up): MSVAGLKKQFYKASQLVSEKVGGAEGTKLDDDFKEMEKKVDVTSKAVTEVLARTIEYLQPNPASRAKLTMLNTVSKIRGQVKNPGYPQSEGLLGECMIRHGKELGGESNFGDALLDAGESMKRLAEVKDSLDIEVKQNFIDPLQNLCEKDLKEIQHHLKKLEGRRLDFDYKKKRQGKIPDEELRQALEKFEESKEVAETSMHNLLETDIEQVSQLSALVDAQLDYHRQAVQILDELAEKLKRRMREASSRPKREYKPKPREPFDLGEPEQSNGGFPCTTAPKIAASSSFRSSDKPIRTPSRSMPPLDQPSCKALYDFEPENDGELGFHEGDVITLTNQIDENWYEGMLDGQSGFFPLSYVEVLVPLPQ
# Chain of UniProt Q6PML9 (Q6PML9 whole entry, looked up): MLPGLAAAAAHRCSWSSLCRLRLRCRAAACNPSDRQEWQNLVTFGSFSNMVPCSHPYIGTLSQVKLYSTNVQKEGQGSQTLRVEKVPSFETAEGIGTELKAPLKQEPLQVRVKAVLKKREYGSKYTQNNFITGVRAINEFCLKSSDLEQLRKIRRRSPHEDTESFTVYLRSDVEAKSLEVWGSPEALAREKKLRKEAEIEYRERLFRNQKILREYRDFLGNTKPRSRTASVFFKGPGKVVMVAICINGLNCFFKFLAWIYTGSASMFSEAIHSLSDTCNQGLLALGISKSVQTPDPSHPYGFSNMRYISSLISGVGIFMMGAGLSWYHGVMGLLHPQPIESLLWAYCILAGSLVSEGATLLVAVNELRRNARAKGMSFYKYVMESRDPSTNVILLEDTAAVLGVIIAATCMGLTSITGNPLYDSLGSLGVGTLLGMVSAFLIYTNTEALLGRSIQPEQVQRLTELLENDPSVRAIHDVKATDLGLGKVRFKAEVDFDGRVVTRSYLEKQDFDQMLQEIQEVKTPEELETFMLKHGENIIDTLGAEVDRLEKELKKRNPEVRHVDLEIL
# Chain of UniProt Q13586 (Q13586 whole entry, looked up): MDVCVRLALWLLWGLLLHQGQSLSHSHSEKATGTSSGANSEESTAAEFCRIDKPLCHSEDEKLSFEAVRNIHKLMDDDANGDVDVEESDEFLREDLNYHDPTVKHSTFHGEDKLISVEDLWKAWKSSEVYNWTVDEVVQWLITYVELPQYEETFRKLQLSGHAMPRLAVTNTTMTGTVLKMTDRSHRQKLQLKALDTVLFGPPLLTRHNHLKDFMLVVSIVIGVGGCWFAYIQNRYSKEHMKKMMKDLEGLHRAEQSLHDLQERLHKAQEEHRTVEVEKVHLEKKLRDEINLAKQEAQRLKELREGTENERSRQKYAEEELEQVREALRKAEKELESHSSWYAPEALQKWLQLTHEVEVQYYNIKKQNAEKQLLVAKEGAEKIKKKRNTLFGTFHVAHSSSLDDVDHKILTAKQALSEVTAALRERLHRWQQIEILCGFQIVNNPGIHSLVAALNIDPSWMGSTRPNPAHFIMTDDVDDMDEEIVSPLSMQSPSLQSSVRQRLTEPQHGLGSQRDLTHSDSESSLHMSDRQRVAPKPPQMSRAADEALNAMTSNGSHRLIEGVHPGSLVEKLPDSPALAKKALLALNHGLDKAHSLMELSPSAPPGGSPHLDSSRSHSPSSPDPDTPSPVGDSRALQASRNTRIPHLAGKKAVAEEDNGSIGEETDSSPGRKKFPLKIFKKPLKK
# Chain of UniProt O95149 (O95149 whole entry, looked up): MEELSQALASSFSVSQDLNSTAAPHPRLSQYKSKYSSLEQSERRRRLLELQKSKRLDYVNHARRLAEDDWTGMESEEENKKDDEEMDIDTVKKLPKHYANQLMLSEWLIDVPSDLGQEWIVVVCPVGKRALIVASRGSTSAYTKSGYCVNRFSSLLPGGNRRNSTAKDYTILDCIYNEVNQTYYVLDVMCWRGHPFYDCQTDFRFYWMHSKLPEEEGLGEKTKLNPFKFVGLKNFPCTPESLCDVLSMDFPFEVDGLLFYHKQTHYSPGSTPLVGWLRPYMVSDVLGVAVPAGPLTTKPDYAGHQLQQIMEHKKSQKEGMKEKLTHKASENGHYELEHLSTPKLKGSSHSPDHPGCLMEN
Target,log2 fold change (vemurafenib),log2 fold change [1],log2 fold change (barasertib),log2 fold change [2],log2 fold change (volasertib),log2 fold change [3],log2 fold change [4],log2 fold change [5],log2 fold change (saracatinib),log2 fold change (sotrastaurin),log2 fold change (alvocidib),log2 fold change (Tubastatin A),log2 fold change [6],log2 fold change (defactinib),log2 fold change [7],log2 fold change (encorafenib),log2 fold change [8],log2 fold change (alisertib),log2 fold change [9],log2 fold change (gefitinib)
STIM1 (UniProt Q13586),0.003,0.012,0.036,-0.076,0.006,0.048,0.259,-0.205,0.003,-0.01,0.008,-0.056,-0.041,-0.018,0.024,0.003,-0.016,0.008,-0.106,-0.013
SH3GL1 (UniProt Q99961),-0.002,-0.01,-0.019,0.044,-0.004,0.018,0.044,-0.022,0.011,-0.03,0.017,-0.109,0.01,0.03,-0.003,-0.02,-0.042,-0.011,0.009,0.002
TARBP1 (UniProt Q13395),0.019,-0.004,0.02,0.025,-0.032,-0.047,-0.053,-0.034,-0.055,0.038,0.009,-0.118,-0.066,-0.034,0.047,0.073,-0.236,0.018,-0.004,0.011
SSB (UniProt E7ERC4),0.111,0,-0.04,-0.281,0.003,-0.134,1.92 (active),-0.377,0.013,-0.012,0.132,0.154,-0.072,-0.285,-0.023,0.081,0.013,-0.091,0.095,0.072
SLC30A9 (UniProt Q6PML9),-0.005,0.024,0.015,0.07,0.018,0.056,-0.534 (active),0.079,0.034,-0.056,0,0.022,0.002,0.064,0.023,0.032,0.05,-0.008,-0.079,-0.01
SLC11A2 isoform 3 (UniProt P49281),-0.009,0.043,0.019,0.073,0.026,0.036,-0.082,0.074,0.028,-0.012,-0.032,-0.047,0.031,-0.001,-0.008,0.063,-0.027,0.128,0.021,0.295 (active)
SPPL2A (UniProt Q8TCT8),0.312,0.023,0.077,-0.016,0.011,-0.062,-0.196,0.202,,-0.029,0.013,0.107,0.103,-0.054,,0.124,-0.063,,0.099,
SLC22A18 (UniProt Q96BI1),0.026,0.046,-0.059,0.044,0.08,,0.026,-0.032,,0.073,-0.035,,0.052,-0.076,,0.009,-0.013,,-0.077,
"SNX6, A0A0A0MRI2",0.005,0.025,0.006,-0.111,-0.05,0.026,0.21,-0.126,-0.002,-0.013,0.076,-0.051,0.004,0.008,-0.024,0.007,0.171,-0.008,-0.003,-0.01
SFR1 isoform 2 (UniProt Q86XK3),-0.031,-0.037,0.024,0.028,0.022,0.013,-0.087,-0.119,-0.04,0.085,-0.014,-0.003,-0.009,-0.155,-0.005,0.014,-0.007,0.004,-0.007,-0.03
TARDBP (UniProt Q13148),0.027,0.016,0.151,0.007,-0.125,0.169,-0.008,-0.069,0.058,-0.032,-0.006,-0.318 (active),-0.044,0,-0.139,0.181,0.137,0.012,-0.004,0.06
SRGN (UniProt P10124),0.177,0.093,-0.033,0.059,-0.086,-0.005,-0.022,0.101,0.043,0.069,-0.509 (active),0.027,0.048,0.175,0.065,0.014,-0.055,,0.026,
SLC25A44 (UniProt Q96H78),0.014,0.015,0.007,0.002,0.06,0.307,0.021,0.17,-0.041,0.062,-0.05,0.007,-0.221,0.064,0.14,0.015,-0.013,,0.099,
SNUPN (UniProt O95149),-0.008,0.007,0.06,-0.082,0.04,0.051,-0.024,-0.036,,0.028,0.012,0.028,-0.173,-0.066,,0.006,0.155,-0.007,-0.009,0.076
SYK (UniProt P43405),0.184,0.065,0.092,,0.027,-0.123,-0.644 (active),-0.001,-0.041,0.068,-0.142,-0.015,-0.009,-0.105,0.115,0.01,0.154,,0.11,-0.004
SORBS3 (UniProt O60504),-0.092,0.067,-0.032,0.034,-0.129,-0.05,-0.025,0.004,0.052,-0.011,0,-0.095,0.032,-0.062,0.059,0.02,-0.143,,0.065,
